Common to all, as to test: NCI-60 one-dose screen, 48 h (100 = growth as untreated, 0 = no growth, -100 = all killed)
What all share (conditions): 10 µM

Test [1] deals with RPMI-8226 leukemia.
Test [2] has as its system OVCAR-8 ovarian.
In test [3] the test system is OVCAR-5 ovarian.
The test system of test [4] is OVCAR-4 ovarian.
The test system of test [5] is SK-OV-3 ovarian.
In test [6] the test system is IGROV1 ovarian.
In test [7] the test system is OVCAR-3 ovarian.
Test [8] relates to HS 578T breast.
For test [9], the system named is NCI/ADR-RES ovarian.
In test [10] the test system is BT-549 breast.
The test system of test [11] is MDA-MB-435 melanoma.
Test [12] concerns SW-620 colon.
Test [13] deals with MCF7 breast.
Test [14] relates to HCT-116 colon.
For test [15], the system named is HCC-2998 colon.
The subject of test [16] is KM12 colon.
The subject of test [17] is T-47D breast.

About 83,000 compounds went through this panel and 20% of them were active in at least one assay; those are over-represented in the sample as a whole.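 Step 1: grow cells in 96-well plates. Step 2: add test compound at a single concentration. Step 3: incubate 48 h. Step 4: record percent growth.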 Unmarked numbers belong to inactive results. Calls of active or inactive are those of the source. Rule for the calls: active = growth percent below 10; inactive = the rest.

As for `C=C(C(=O)c1ccccc1)C(NC(C)(C)C)c1ccccc1` (configuration not stated), the growth in test [1] was -3.32% (active); in [2], -32% (active); in test [3], -29.2% (active); in test [4], -13.1% (active); in test [5], 67.9%; in test [6], 3.59% (active). In addition, the growth in test [7] is -65.9% (active); in test [8], 36.8%; in test [9] it was -7% (active); in test [10], 34.8%; in test [11], 7.63% (active); in test [12], -19.7% (active). Moreover, the growth in test [13] was 9.57% (active); in [14], -90.6% (active); in [15], 1.14% (active); in [16], 25.8%.

Turning to `COc1cc(C(=O)N2CCN(c3ccccc3OC)CC2)c(N)cc1OCCCN1CCN(c2ccccc2OC)CC1`, the growth in test [1] was 56.4%; in test [2], 101%; in test [3] it was 81.6%; in [4], 77.7%; in test [5] it was 75.4%; in test [6], 77.6%. Besides, the growth is 77.7% in [7]; 99% in [8]; 80.1% in [9]; 94.4% in test [10]; 101% in test [11]; 90.6% in test [12]. Besides, the growth is 96% in test [13], 81.9% in test [14], 101% in [15] and 88.4% in [16].

`CCCCCCCNc1nc(C=O)ncc1-c1ccc(C(F)(F)F)cc1`: the growth in test [1] was 84%; in [2], 102%; in [3] it was 103%; in test [4], 110%; in test [5], 96.5%; in test [6], 89.8%. Besides, the growth in test [7] was 97.6%; in [8], 107%; in test [9], 90.1%; in test [10], 99.7%; in test [11], 100%; in test [13], 83.5%. Further, the growth in test [14] was 98.3%; in test [15], 104%; in test [16], 91.2%.

In the case of `CCC(=O)N1C/C(=C/c2ccc(Br)cc2)C(=O)/C(=C/c2ccc(Br)cc2)C1`, the growth in test [1] was -28.2% (active); in test [2], -7.14% (active); in test [3] it was -22.8% (active); in test [4], -0.254% (active); in test [5], -30.6% (active); in test [6], -67.6% (active). The growth in [7] is -62.6% (active); in test [8], 9.3% (active); in [9], 10.2%; in test [10], -48.4% (active); in test [11], -63% (active); in [12] it was -64.2% (active). In addition, the growth was -16.1% (active) in test [13], -88.4% (active) in test [14] and -85.9% (active) in test [15].

For `O=S(=O)(NCCCNc1nccc(-c2c(-c3ccc(F)cc3)nc3sccn23)n1)c1ccc2ccccc2c1`, the growth is 35.9% in [1]; 29.7% in [2]; 78.7% in [3]; 56.8% in test [4]; 65.2% in test [5]; 22.8% in test [6]. Besides, the growth in test [7] is 75.3%; in test [8], 71.1%; in [9], 42.5%; in [10], 46.1%; in [11] it was 25.7%; in test [12], 51.9%. Moreover, the growth is 30.3% in [13], 37.2% in test [14], 7.22% (active) in [15] and 19.9% in test [16].

Take `COc1ccc(/C=C2/CN(C(=O)c3ccc(C)cc3)C/C(=C\c3ccc(OC)cc3)C2=O)cc1`: the growth is -6.11% (active) in test [1]; 88.9% in test [2]; 109% in test [3]; 83.8% in test [4]; 99.1% in test [5]; 89.8% in test [6]. Moreover, the growth in test [7] is 90.7%; in test [8], 92%; in test [9], 86.7%; in test [10], 94%; in [11], 41.3%; in test [12] it was 71.3%. Moreover, the figures for the growth in test [13], in [14] and in [15] were 32.8%, -27% (active) and 71.3%, respectively.

As for `CCOC1(OCC)OC(c2ccccc2)=C(C#N)C(/C=C\c2ccccc2)C1(OCC)OCC` (configuration not stated), the growth was 44.5% in test [1]; 86.5% in test [2]; 103% in test [3]; 79.6% in test [4]; 94.8% in test [5]; 85.6% in test [6]. In addition, the growth in test [7] is 71.8%; in [8], 95.1%; in [17], 67.5%; in test [10], 95.3%; in test [11], 97.2%; in [12], 83.2%. The growth was 77.4% in test [13], 53.9% in [14], 83.1% in test [15] and 84.3% in test [16].

On to `NC1=NC(=O)C(c2ccccc2)(c2ccccc2)S1`, for which the growth was 96.3% in [1]; 107% in [2]; 109% in test [3]; 97% in test [4]; 105% in test [5]; 115% in [6]. The growth in [7] is 119%; in [8], 108%; in test [9] it was 109%; in [10], 118%; in test [11] it was 121%; in [12], 108%. Further, the growth in test [13] was 105%; in [14], 106%; in test [15] it was 108%; in test [16], 107%.

For the compound `O=C(Nc1cccc(-n2cc(-c3ccncc3)c(-c3ccc(O)c(Cl)c3)n2)c1)c1ccc(N2CCOCC2)c(C(F)(F)F)c1`, the growth in [1] was -18% (active); in [2], 30.7%; in [3] it was 37.8%; in [4], 69.3%; in test [5] it was 64.2%; in test [6], 64.8%. Besides, the growth in test [7] is 60.4%; in test [8] it was 33.5%; in test [9], 43.1%; in test [10], 47.2%; in [11], 53.9%; in [12], 36.3%. Besides, the growth is 24.6% in [13], 26.7% in test [14], 23.6% in [15] and 14.9% in test [16].

As for `Cc1cccc(C)c1NC(=O)c1sc2nc3c(cc2c1N)C(=O)CCC3`, the growth in test [1] was 96%; in test [2], 97.9%; in test [3] it was 97.6%; in test [4] it was 101%; in [5], 22.5%; in test [6], 89.4%. The growth in test [7] is 100%; in test [8] it was 93.2%; in test [9], 87.6%; in test [10], 90.7%; in test [11], 13%; in test [12], 72.2%. Moreover, the growth in test [13] was 54.6%; in [14] it was 90.6%; in [15] it was 72.5%; in [16], 56.3%.

The values above are taken from PubChem BioAssay (NCI).
